Results from PubChem BioAssay (NCI).
This is part of a sample that, as a whole, favours compounds with a hit. Of some 83,000 tested, about 20% had one in any assay.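 Step 1: grow cells in 96-well plates. Step 2: add test compound at a single concentration. Step 3: incubate 48 h. Step 4: record percent growth.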 Values without a mark were called inactive. Calls of active or inactive are those of the source. The calls were made as follows: active = growth percent below 10; inactive = the rest.

What follows are compounds tested on M14 melanoma (assay: NCI-60 one-dose screen, 48 h (100 = growth as untreated, 0 = no growth, -100 = all killed)). Conditions: 10 µM unless noted.

Compound	growth
COc1cc2nc(Cl)nc(Nc3cccc(C4=Nc5c(N)nc(N)nc5NC(c5ccccc5)C4)c3)c2cc1OC (configuration not stated)	90.1%
C#C[C@]1(O)CC[C@H]2[C@@H]3CC=C4c5sc(-c6ccc7c(c6)OCO7)nc5CC[C@]4(C)[C@H]3CC[C@@]21C	6.34% (active)
CCO/C=N/C1=C(C#N)C(c2ccc(F)cc2)c2sc3c(C)cccc3c2O1 (configuration not stated)	3.68% (active)
COc1ccc(/C=C(\C#N)C(=O)N2c3ccccc3Sc3ccc(SC)cc32)cc1F	105%
NC(N)=Nc1ccc(Oc2cccc(Nc3ccc(Cl)c(C(F)(F)F)c3)c2)cc1	41.1%
COc1ccccc1-n1cc(C#N)c(N)c1C(=O)c1ccc(Br)cc1	42.3%
Cc1cccc(/C=C/C(=O)Nc2ncc(Cc3cccc(C)c3)s2)c1	0.505% (active)
NC(N)=Nc1ccc(Oc2cccc(Nc3ccc(Br)c(C(F)(F)F)c3)c2)cc1	8.54% (active)
Nc1nc(N)c2c(n1)NC(c1ccc(C(F)(F)F)cc1)CC(c1ccc(Nc3nc(NCCO)nc(N4CCOCC4)n3)cc1)=N2 (configuration not stated)	71.7%
COc1ccccc1-n1cc(C#N)c(N)c1C(=O)c1ccc(C)cc1	59.8%
O=C(CCn1c[n+](CC(=O)c2ccc(F)cc2)c2ccccc21)Nc1cccc2cccnc12	79.8%
C#CCn1cccc1CNc1ccc(OC)cc1	7.08% (active)
NC(N)=Nc1ccc(Oc2cccc(Oc3ccc(Cl)c(C(F)(F)F)c3)c2)cn1	-84.3% (active)
O=C(CCn1cc[n+](CC(=O)c2ccc(-c3ccccc3)cc2)c1)Nc1cccc2cccnc12	82.3%
C[C@@H]1C[C@H]2C(=O)O[C@@H](C)C(NC(=O)[C@H](Cc3cc(F)cc(F)c3)NC(=O)Nc3ccc(C4CC4)cc3F)C(=O)N3CCC[C@H]3C(=O)N3CCCC[C@H]3C(=O)N[C@@H](CO)C(=O)N2C1 (some centres not stated)	27.4%
CCOC(=O)c1c(Nc2ccccc2)nn2c(-c3ccccc3)ccnc12	110%

Compound	growth
C#C[C@]1(O)CC[C@H]2[C@@H]3CC=C4c5sc(-c6cccc(O)c6)nc5CC[C@]4(C)[C@H]3CC[C@@]21C	-41.1% (active)
C#C[C@]1(O)CC[C@H]2[C@@H]3CC=C4c5sc(-c6ccc(C)cc6)nc5CC[C@]4(C)[C@H]3CC[C@@]21C	-49.9% (active)
NS(=O)(=O)c1ccc(-n2cc(-c3cccc(NC(=O)c4ccc(N5CCOCC5)c(C(F)(F)F)c4)c3)nn2)cc1	45.3%
CCO/C=N/C1=C(C#N)C(c2ccc(OC)cc2)c2sc3c(CC)cccc3c2O1 (configuration not stated)	16.1%
O=C(CN1CCN(c2cc(=O)[nH]c3ccc(F)cc23)CC1)Nc1ccc(Cl)cc1	85%
COc1cc2nc(Cl)nc(Nc3cccc(C4=Nc5c(N)nc(N)nc5NC(c5ccc6c(c5)OCO6)C4)c3)c2cc1OC (configuration not stated)	89.7%
CC1(C)NCCC[C@]2(C)[C@H]3C/C(=N\O)C4[C@@H]5C[C@@](C)(CO)CC[C@]5(C)CC[C@@]4(C)[C@]3(C)CC[C@@H]12 (some centres not stated)	101%
COc1cc2nc(Cl)nc(Nc3cccc(C4=Nc5c(N)nc(N)nc5NC(c5ccc(Cl)cc5)C4)c3)c2cc1OC (configuration not stated)	52.2%
CC(C)(C)c1ccc(C(=O)Nc2sc3c(c2C(N)=O)CCC(O)C3)cc1 (configuration not stated)	-3.35% (active)
COc1ccc(-c2nc3cccc(O)c3c(=O)n2Cc2ccccc2)cc1COc1ccc(NC(C)=O)cc1	53.8% [3 µM]
N#Cc1cn(Cc2ccc(Cl)cc2Cl)c(C(=O)c2ccc(Br)cc2)c1N	98%
O=C(CCn1c[n+](CC(=O)c2ccc(-c3ccccc3)cc2)c2ccccc21)Nc1cccc2cccnc12	49.1%
Cc1ccc(S(=O)(=O)N(CC[C@@H]2C[C@H]2c2cc3ccccc3o2)S(=O)(=O)c2ccc(C)cc2)cc1	99%
Cc1nn(-c2ccccc2)c2ncnc(N/N=C/c3cccc(O)c3)c12	28.6%
COc1ccc(C2CC(c3ccc(Nc4nc(NCCO)nc(N5CCOCC5)n4)cc3)=Nc3c(N)nc(N)nc3N2)cc1 (configuration not stated)	107%
O=C(CN1CCN(c2cc(=O)n(-c3ccccc3)c3ccccc23)CC1)Nc1ccc(F)cc1	75.7%
